# Experimental data as given in article PMC7862700, “An all-to-all approach to the identification of sequence-specific readers for epigenetic DNA modifications on cytosine”.
# Key:
# Experiment in all cases: DAPPL (digital affinity profiling via proximity ligation, sequencing); 10 mM Tris-HCl pH 7.5, 50 mM NaCl, 1 mM DTT, 4% glycerol, room temperature, 30 min; GST-TFs on glutathione beads, 16-mer random dsDNA library, 0.1% formaldehyde crosslink after washing; high values mean tight binding
# FLI1 = target: T1, FLI1 (Homo sapiens, UniProt Q01543 1-452); details: protein: recombinant; tags: N-terminal GST; dsDNA, one strand shown
# T1 sequence: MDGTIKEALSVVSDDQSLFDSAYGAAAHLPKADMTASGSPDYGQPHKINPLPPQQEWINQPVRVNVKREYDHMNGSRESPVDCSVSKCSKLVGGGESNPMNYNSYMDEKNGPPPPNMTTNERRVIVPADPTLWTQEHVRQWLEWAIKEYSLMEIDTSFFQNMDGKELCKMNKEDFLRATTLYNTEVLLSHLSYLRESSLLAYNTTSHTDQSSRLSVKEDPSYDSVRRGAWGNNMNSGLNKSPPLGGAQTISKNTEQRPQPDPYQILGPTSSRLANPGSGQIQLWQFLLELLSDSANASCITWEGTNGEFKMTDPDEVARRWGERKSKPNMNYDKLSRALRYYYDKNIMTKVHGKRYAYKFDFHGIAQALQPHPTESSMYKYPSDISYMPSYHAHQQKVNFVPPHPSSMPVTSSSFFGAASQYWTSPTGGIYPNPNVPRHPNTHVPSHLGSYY
# Outline: (§1)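 After expression in yeast as GST fusions, human transcription factors were bound to glutathione beads, DNA-barcoded and mixed with a tag-only sample. The pools were incubated with 200 nmole of a 16-mer random double-stranded DNA library in Tris/NaCl/DTT/glycerol buffer (30 min, room temperature), washed and crosslinked with 0.1% formaldehyde. Proximity ligation with BsaI/T4 ligase ran for 1 h at 37 °C, before PCR amplification and sequencing on an Illumina NextSeq500. Binding signal is a hexamer's read frequency for a factor divided by its frequency for the tag-only sample.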
# ELK1 = target: T2, ELK1 (Homo sapiens, UniProt P19419 1-428); details: protein: recombinant; tags: N-terminal GST; dsDNA, one strand shown
# T2 sequence: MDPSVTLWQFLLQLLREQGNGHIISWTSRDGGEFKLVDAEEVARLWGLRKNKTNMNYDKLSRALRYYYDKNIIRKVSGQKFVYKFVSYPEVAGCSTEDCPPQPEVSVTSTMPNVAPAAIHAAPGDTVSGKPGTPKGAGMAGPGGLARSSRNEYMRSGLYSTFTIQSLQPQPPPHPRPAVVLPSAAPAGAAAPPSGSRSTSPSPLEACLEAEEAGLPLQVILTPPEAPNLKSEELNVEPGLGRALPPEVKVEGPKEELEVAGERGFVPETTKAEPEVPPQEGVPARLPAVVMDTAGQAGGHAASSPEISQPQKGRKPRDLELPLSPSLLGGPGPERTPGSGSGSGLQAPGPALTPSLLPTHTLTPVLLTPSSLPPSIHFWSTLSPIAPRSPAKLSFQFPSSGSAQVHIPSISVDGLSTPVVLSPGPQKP
# Outline: as §1
# GABPA = target: T3, GABPA (Homo sapiens, UniProt Q06546 1-454); details: protein: recombinant; tags: N-terminal GST; dsDNA, one strand shown
# T3 sequence: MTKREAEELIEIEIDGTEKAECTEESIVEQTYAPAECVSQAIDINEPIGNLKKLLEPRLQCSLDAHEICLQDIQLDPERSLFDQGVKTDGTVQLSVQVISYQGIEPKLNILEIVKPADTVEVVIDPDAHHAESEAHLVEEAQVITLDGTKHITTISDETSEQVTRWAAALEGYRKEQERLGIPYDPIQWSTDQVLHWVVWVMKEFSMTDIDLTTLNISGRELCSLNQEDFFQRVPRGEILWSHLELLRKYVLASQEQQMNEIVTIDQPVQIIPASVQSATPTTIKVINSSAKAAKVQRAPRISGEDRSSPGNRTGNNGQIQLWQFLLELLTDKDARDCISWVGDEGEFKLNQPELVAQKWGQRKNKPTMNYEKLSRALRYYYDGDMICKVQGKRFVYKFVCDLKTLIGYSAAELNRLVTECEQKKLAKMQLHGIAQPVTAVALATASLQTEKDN
# Outline: as §1
# ERG = target: T4, ERG (Homo sapiens, UniProt P11308 1-479); details: protein: recombinant; tags: N-terminal GST; dsDNA, one strand shown
# T4 sequence: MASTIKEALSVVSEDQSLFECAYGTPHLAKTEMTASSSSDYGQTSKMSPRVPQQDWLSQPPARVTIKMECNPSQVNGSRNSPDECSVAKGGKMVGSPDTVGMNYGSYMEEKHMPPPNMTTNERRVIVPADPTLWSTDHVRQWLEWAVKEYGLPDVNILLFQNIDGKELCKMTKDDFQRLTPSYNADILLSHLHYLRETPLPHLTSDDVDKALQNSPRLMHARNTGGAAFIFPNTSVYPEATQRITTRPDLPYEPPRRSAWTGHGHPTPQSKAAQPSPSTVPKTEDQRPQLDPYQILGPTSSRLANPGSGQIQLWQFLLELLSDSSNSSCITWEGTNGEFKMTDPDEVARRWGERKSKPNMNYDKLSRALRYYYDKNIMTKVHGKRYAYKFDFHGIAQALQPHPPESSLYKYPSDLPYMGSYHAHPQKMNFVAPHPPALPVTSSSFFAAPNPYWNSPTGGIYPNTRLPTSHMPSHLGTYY
# Outline: as §1
# ELF1 = ELF1 (Homo sapiens, UniProt P32519 1-619); details: protein: recombinant; tags: N-terminal GST; dsDNA, one strand shown
# Outline: as §1
# EHF = target: T5, EHF (Homo sapiens, UniProt Q9NZC4 1-300); details: protein: recombinant; tags: N-terminal GST; dsDNA, one strand shown
# T5 sequence: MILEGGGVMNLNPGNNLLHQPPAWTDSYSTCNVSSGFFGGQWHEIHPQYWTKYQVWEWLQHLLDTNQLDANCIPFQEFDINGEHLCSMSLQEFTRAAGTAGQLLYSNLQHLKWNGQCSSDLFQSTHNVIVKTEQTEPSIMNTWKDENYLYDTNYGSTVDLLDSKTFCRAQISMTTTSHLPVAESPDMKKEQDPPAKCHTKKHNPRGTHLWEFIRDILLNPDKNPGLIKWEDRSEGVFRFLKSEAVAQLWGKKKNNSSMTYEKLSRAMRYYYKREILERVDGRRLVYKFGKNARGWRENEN
# Outline: as §1
# SPI1 = SPI1 (Homo sapiens, UniProt P17947 1-270); details: protein: recombinant; tags: N-terminal GST; dsDNA, one strand shown
# Outline: as §1
# SPIB = SPIB (Homo sapiens, UniProt Q01892 1-262); details: protein: recombinant; tags: N-terminal GST; dsDNA, one strand shown
# Outline: as §1
# ELK3 = target: T6, ELK3 (Homo sapiens, UniProt P41970 1-407); details: protein: recombinant; tags: N-terminal GST; dsDNA, one strand shown
# T6 sequence: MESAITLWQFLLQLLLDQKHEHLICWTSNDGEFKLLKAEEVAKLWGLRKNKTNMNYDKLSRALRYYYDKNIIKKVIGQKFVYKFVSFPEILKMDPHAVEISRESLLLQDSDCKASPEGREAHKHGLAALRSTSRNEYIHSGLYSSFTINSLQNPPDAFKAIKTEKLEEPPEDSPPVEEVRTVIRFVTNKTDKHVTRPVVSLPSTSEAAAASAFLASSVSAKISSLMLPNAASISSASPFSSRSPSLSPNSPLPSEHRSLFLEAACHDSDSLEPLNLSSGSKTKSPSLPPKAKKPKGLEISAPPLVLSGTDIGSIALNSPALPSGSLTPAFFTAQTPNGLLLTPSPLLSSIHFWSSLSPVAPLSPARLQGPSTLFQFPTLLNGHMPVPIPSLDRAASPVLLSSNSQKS
# Outline: as §1
# FEV = target: T7, FEV (Homo sapiens, UniProt Q99581 1-238); details: protein: recombinant; tags: N-terminal GST; dsDNA, one strand shown
# T7 sequence: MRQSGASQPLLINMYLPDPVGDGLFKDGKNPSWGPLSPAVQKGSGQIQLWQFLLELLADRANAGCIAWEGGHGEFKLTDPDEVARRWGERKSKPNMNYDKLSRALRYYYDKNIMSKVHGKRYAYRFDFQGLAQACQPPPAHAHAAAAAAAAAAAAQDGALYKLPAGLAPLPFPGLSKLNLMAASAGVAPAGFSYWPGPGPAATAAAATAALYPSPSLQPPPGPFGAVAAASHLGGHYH
# Outline: as §1
# ETV5 = ETV5 (Homo sapiens, UniProt P41161 1-510); details: protein: recombinant; tags: N-terminal GST; dsDNA, one strand shown
# Outline: as §1
# HSF1 = HSF1 (Homo sapiens, UniProt Q00613 1-529); details: protein: recombinant; tags: N-terminal GST; chain copies: 3; dsDNA, one strand shown
# Outline: as §1
# SPIC = target: T8, SPIC (Homo sapiens, UniProt Q8N5J4 1-248); details: protein: recombinant; tags: N-terminal GST; dsDNA, one strand shown
# T8 sequence: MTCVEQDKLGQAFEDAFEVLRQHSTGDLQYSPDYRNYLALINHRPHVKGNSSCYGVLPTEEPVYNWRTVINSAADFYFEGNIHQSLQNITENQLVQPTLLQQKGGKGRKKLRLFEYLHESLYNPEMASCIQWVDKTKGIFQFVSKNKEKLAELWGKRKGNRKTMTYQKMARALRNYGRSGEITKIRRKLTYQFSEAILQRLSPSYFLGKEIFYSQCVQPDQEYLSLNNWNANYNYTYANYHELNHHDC
# Outline: as §1
# ELF4 = ELF4 (Homo sapiens, UniProt Q99607 1-663); details: protein: recombinant; tags: N-terminal GST; dsDNA, one strand shown
# Outline: as §1
# ELK4 = target: T9, ELK4 (Homo sapiens, UniProt P28324-2 1-405); details: protein: recombinant; tags: N-terminal GST; dsDNA, one strand shown
# T9 sequence: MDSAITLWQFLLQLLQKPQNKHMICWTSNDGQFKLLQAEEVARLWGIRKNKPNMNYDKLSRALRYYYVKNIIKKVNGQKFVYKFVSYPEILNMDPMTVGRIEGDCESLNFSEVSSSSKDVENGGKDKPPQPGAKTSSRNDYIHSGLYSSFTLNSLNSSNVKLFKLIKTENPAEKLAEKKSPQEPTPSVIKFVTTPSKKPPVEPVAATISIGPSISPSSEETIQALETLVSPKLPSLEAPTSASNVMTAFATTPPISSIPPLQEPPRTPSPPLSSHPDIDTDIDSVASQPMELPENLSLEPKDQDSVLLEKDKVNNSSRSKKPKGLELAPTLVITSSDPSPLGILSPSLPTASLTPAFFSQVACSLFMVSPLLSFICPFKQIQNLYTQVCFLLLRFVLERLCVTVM
# Outline: as §1
# ETV2 = target: T10, ETV2 (Homo sapiens, UniProt O00321 1-342); details: protein: recombinant; tags: N-terminal GST; dsDNA, one strand shown
# T10 sequence: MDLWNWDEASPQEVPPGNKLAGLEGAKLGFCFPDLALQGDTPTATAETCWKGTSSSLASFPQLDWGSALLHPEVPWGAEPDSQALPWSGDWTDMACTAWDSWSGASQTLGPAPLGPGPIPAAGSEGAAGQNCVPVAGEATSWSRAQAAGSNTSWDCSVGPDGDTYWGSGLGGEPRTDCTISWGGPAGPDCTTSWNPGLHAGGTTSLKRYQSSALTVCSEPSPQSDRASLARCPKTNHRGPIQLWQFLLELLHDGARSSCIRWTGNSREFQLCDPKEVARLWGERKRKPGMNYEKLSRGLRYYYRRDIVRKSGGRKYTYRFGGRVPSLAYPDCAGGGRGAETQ
# Outline: as §1
# ELF3 = target: T11, ELF3 (Homo sapiens, UniProt P78545 1-371); details: protein: recombinant; tags: N-terminal GST; dsDNA, one strand shown
# T11 sequence: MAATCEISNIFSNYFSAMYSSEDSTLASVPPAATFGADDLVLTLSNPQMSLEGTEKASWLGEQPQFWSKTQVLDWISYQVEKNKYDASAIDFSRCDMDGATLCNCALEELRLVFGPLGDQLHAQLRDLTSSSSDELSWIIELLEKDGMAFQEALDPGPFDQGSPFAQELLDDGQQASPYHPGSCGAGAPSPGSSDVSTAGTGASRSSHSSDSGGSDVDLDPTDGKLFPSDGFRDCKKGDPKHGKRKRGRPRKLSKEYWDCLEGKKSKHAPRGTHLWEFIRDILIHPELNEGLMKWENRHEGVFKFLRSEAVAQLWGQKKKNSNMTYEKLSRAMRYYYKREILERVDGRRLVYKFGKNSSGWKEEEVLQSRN
# Outline: as §1
# ETV1 = ETV1 (Homo sapiens, UniProt P50549 1-477); details: protein: recombinant; tags: N-terminal GST; dsDNA, one strand shown
# Outline: as §1
# Chain of ELF4 (Q99607 whole entry): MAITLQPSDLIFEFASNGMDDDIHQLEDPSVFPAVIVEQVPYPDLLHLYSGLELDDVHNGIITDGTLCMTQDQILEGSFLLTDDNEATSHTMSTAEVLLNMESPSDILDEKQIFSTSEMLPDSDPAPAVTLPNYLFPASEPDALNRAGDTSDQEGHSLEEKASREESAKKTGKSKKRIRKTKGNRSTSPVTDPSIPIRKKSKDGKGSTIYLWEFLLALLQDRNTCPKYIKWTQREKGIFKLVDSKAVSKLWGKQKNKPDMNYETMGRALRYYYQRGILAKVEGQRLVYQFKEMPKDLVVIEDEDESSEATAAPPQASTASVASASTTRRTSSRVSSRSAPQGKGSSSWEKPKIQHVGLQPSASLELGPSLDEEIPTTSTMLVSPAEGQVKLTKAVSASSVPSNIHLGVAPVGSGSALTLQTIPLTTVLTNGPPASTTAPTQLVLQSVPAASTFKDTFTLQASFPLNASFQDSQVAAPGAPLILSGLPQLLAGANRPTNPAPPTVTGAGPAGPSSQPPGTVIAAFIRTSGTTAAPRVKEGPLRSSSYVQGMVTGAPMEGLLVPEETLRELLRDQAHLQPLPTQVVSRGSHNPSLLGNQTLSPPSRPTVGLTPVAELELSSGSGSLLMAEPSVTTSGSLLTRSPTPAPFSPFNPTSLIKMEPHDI
# Chain of ETV1 (P50549 whole entry): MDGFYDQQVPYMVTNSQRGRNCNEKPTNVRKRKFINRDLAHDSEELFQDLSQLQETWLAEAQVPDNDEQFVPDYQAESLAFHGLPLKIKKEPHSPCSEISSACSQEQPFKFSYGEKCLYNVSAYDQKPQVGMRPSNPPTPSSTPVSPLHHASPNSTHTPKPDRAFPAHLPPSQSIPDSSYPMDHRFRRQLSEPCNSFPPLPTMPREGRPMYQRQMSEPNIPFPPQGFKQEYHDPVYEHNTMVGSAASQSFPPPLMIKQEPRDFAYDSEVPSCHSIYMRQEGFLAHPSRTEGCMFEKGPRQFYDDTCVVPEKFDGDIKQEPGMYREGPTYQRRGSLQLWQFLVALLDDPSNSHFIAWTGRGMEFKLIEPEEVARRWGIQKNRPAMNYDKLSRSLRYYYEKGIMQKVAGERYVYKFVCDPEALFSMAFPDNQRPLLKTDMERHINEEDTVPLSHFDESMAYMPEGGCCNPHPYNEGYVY
# Chain of ELF1 (P32519 whole entry): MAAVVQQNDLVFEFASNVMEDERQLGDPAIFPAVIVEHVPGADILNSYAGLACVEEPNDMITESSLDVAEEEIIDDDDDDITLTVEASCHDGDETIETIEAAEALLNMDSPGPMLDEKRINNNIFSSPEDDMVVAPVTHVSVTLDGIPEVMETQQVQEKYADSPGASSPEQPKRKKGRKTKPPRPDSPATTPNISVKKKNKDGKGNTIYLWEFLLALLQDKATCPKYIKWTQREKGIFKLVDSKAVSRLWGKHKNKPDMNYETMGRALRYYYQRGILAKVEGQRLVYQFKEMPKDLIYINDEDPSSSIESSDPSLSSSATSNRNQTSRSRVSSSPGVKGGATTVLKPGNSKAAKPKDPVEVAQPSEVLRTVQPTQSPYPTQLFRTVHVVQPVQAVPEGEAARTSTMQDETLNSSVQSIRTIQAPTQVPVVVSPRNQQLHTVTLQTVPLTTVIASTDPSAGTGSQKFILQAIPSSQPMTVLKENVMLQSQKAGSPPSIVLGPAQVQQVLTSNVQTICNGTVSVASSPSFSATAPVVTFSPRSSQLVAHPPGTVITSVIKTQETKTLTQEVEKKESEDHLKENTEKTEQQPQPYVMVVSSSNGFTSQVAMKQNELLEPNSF
# Chain of ETV5 (P41161 whole entry): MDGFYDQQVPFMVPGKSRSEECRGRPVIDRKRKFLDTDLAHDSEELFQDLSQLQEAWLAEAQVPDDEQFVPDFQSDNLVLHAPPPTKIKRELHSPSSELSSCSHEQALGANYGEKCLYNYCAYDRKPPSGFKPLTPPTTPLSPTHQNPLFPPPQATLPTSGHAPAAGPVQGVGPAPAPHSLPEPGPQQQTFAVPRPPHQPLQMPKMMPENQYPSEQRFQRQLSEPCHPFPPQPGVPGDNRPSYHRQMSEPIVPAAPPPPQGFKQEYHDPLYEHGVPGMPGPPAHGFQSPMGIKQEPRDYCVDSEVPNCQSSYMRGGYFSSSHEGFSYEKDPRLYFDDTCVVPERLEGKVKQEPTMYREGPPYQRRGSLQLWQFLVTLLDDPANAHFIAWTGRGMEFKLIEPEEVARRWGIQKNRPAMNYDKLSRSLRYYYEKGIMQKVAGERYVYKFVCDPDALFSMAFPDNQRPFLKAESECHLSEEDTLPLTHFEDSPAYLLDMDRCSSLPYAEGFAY
# Chain of HSF1 (Q00613 whole entry): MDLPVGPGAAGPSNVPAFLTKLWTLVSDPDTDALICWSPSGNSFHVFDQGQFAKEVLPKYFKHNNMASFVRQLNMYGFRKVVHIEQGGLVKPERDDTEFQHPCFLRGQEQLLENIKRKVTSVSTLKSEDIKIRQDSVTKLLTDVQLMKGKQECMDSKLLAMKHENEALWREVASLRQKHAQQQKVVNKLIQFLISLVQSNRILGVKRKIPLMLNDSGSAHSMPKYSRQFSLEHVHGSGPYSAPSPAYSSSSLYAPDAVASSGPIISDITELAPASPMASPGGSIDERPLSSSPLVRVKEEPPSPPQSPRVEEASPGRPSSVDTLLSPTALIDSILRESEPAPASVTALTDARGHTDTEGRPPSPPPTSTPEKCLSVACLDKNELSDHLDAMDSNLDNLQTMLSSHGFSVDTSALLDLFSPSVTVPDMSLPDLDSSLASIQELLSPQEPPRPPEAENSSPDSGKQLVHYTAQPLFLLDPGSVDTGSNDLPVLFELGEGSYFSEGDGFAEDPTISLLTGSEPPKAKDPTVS
# Chain of SPIB (Q01892 whole entry): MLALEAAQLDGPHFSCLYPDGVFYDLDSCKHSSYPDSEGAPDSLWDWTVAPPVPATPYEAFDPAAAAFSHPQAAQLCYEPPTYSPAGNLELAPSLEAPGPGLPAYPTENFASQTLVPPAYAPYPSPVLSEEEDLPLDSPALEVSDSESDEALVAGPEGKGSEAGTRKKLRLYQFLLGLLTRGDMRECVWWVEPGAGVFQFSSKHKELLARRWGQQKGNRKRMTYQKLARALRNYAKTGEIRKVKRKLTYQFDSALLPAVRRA
sequence,measurement,setting,value
AACACG,binding signal,FLI1,"1.26 fold enrichment (6-mer frequency, TF over GST control)"
same,binding signal,ELK1,"1.23 fold enrichment (6-mer frequency, TF over GST control)"
same,binding signal,GABPA,"1.1 fold enrichment (6-mer frequency, TF over GST control)"
same,binding signal,ERG,"1.22 fold enrichment (6-mer frequency, TF over GST control)"
same,binding signal,ELF1,"1.18 fold enrichment (6-mer frequency, TF over GST control)"
same,binding signal,EHF,"1.14 fold enrichment (6-mer frequency, TF over GST control)"
same,binding signal,SPI1,"1.17 fold enrichment (6-mer frequency, TF over GST control)"
same,binding signal,SPIB,"1.13 fold enrichment (6-mer frequency, TF over GST control)"
same,binding signal,ELK3,"1.16 fold enrichment (6-mer frequency, TF over GST control)"
same,binding signal,FEV,"1.19 fold enrichment (6-mer frequency, TF over GST control)"
same,binding signal,ETV5,"1.25 fold enrichment (6-mer frequency, TF over GST control)"
same,binding signal,HSF1,"1.02 fold enrichment (6-mer frequency, TF over GST control)"
same,binding signal,SPIC,"1.33 fold enrichment (6-mer frequency, TF over GST control)"
same,binding signal,ELF4,"1.24 fold enrichment (6-mer frequency, TF over GST control)"
same,binding signal,ELK4,"1.22 fold enrichment (6-mer frequency, TF over GST control)"
same,binding signal,ETV2,"1.07 fold enrichment (6-mer frequency, TF over GST control)"
same,binding signal,ELF3,"1.19 fold enrichment (6-mer frequency, TF over GST control)"
same,binding signal,ETV1,"1.24 fold enrichment (6-mer frequency, TF over GST control)"
